Eight molecules from PubChem BioAssay (NCI) can be followed below.

What all share (assay): NCI-60 one-dose screen, 48 h (100 = growth as untreated, 0 = no growth, -100 = all killed)
Conditions in all cases: 10 µM

Assay [1] relates to HCT-15 colon.
The test system of assay [2] is HT29 colon.
For assay [3], the system named is SNB-75 CNS.
The test system of assay [4] is SNB-19 CNS.
Assay [5] concerns U251 CNS.
The subject of assay [6] is PC-3 prostate.
Assay [7] relates to SK-MEL-5 melanoma.
Assay [8] deals with UACC-62 melanoma.
Assay [9] deals with LOX IMVI melanoma.
Assay [10] relates to SK-MEL-28 melanoma.
Assay [11] deals with SK-MEL-2 melanoma.
The subject of assay [12] is EKVX NSCLC.
Assay [13] relates to SN12C renal.
Assay [14] deals with UO-31 renal.
In assay [15] the test system is TK-10 renal.
Assay [16] relates to ACHN renal.
Assay [17] has as its system CAKI-1 renal.
In assay [18] the test system is A498 renal.
Assay [19] concerns CCRF-CEM leukemia.
The subject of assay [20] is MOLT-4 leukemia.

Compounds without any hit were thinned out: in the full panel of roughly 83,000, 20% have a hit.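 Percent growth is the endpoint: 0 to 100 indicates growth inhibition (40 means 60% inhibition), 0 means no net growth, and negative values indicate cell death.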 A number with no mark means an inactive call. Calls of active or inactive are those of the source. Rule for the calls: active = growth percent below 10; inactive = the rest.

As to `CC1(C)CC[C@]23CC[C@]4(C)[C@H](CC[C@@H]5[C@@]6(C)CC[C@H](N)C(C)(C)[C@@H]6CC[C@]54C)[C@H]2[C@H]1OC3=O`, the growth in assay [1] was -91.7% (active); in assay [2] it was -66.7% (active); in assay [3], -75.3% (active); in [4], -98.7% (active); in assay [5], -88.9% (active); in assay [6], -57.5% (active). For the same molecule, the growth in assay [7] was -100% (active); in assay [8] it was -96.1% (active); in assay [9], -98.9% (active); in [10], -100% (active); in assay [11], -77.2% (active); in assay [12], -95.4% (active). In addition, the growth is -96% (active) in assay [13]; -96.7% (active) in assay [14]; -90.1% (active) in [15]; -100% (active) in assay [16]; -98.2% (active) in assay [17]; -90.3% (active) in assay [18]. Further, in assay [19], the growth was -32.4% (active).
`COc1ccccc1NCc1ccc(CO)n1-c1ccc(C)cc1`: the growth in assay [1] is 96.7%; in assay [2], 102%; in [3], 80.2%; in assay [4] it was 94.9%; in assay [5] it was 96.1%; in assay [6], 80.2%. Moreover, the growth is 100% in [7]; 83.8% in [8]; 86.5% in assay [9]; 106% in assay [10]; 104% in assay [11]; 98.9% in [12]. Also, the growth was 86.8% in [13]; 60.3% in assay [14]; 107% in assay [15]; 93.3% in [16]; 79.9% in assay [17]; 123% in [18]. Besides, the growth in assay [19] was 86.3%.
For `CC1(C)CC[C@]2(C(=O)Nc3ccccc3)CC[C@]3(C)C(=CC[C@@H]4[C@@]5(C)CC[C@H](N)C(C)(C)[C@@H]5CC[C@]43C)[C@H]2C1`, the growth was -71.4% (active) in assay [1]; 21.8% in [2]; 95.6% in assay [3]; 100% in [4]; -47.5% (active) in [5]; 75.8% in assay [6]. Moreover, the growth in [7] was 94.5%; in assay [8] it was 115%; in assay [9], -98.7% (active); in assay [10], 109%; in [11], 107%; in assay [12], 90.5%. Also, the growth in [13] was 87.7%; in assay [14], 71.5%; in assay [15], 107%; in assay [16], 90.3%; in assay [17] it was 79.9%; in assay [18], 131%. Further, the growth in assay [19] is 32.6%.
As for `O=C(CNc1nc(-c2ccccc2)cs1)Nc1cccc(Cl)c1`, the growth is 5.51% (active) in assay [1]; 32.1% in assay [2]; 50.2% in [3]; 51% in [4]; 26.9% in assay [5]; 18.9% in [6]. For the same molecule, the growth in assay [7] was 35.5%; in [8] it was 19.8%; in [9], 7.96% (active); in assay [10], 42.8%; in assay [11], 38.2%; in [12], 13.6%. Besides, the growth in [13] is 41.4%; in [14], 9.97% (active); in [15] it was 52.5%; in assay [16] it was 28.3%; in assay [17], 28.4%; in assay [18] it was 66.5%. Further, the growth is 26.3% in assay [19] and 7.42% (active) in assay [20].
With `CN(C)CCNC(=O)OCCCCOc1cc(O)c2c(=O)cc(-c3ccccc3)oc2c1`, the growth in [1] was -51.8% (active); in assay [2], -54.4% (active); in assay [3] it was 103%; in [4] it was -32.7% (active); in assay [5] it was -64.1% (active); in assay [6], 10.3%. In addition, the growth in assay [7] was -100% (active); in assay [8] it was -88.4% (active); in assay [9], -100% (active); in [10] it was -91.5% (active); in assay [11], -59.7% (active); in assay [12], 11.7%. The growth was -9.43% (active) in [13]; -91.2% (active) in [14]; 0.634% (active) in [15]; -97.5% (active) in [16]; -39.1% (active) in assay [17]; -76.4% (active) in assay [18]. Further, the growth is -5.67% (active) in assay [19] and -42.1% (active) in assay [20].
For the molecule `O=C(COc1ccc(NC(=O)Nc2ccc(Cl)cc2)cc1)N=Nc1c(O)[nH]c2ccc([N+](=O)[O-])cc12`, the growth is 94.1% in assay [1]; 34.8% in assay [2]; 29.9% in assay [3]; 19.1% in assay [4]; -67.6% (active) in [5]; 46.8% in assay [6]. Moreover, the growth in assay [7] was 63.1%; in [8] it was 11.3%; in assay [9], 13.9%; in [10] it was -4.38% (active); in assay [11] it was -15.7% (active); in [12] it was 88.3%. Further, the growth was 32.3% in [13]; 77.2% in assay [14]; 101% in assay [15]; 93.4% in assay [16]; 96.3% in assay [17]; 119% in [18]. Also, the growth in assay [19] is -36.9% (active).
On to `COc1ccc(OC)c(-c2cc(-c3c[nH]c4ccccc34)nc(N)c2C#N)c1`, for which the growth is 1.05% (active) in assay [1]; -12.6% (active) in assay [2]; -8.84% (active) in assay [3]; 11.6% in assay [4]; -1.3% (active) in [5]; 13.1% in assay [6]. The growth in [7] is -84.8% (active); in [8], -8.1% (active); in [9] it was -65.8% (active); in assay [10], 4.59% (active); in [11], -18.3% (active); in assay [12], 13.7%. Moreover, the growth in assay [13] is 2.5% (active); in [14], -15.5% (active); in [15], 37.4%; in assay [16] it was 8.49% (active); in [17], 7.28% (active); in assay [18], 2.72% (active). In addition, the growth in assay [19] was 8.99% (active); in [20], 7.55% (active).
`O=C(c1ccc(O)cc1)C1[C@H](c2ccc(Br)cc2)[C@@H](c2ccccc2)NC12C(=O)Nc1ccccc12` (stereo partly specified): the growth in assay [1] was 24.6%; in assay [2], -9.34% (active); in [3], 46.5%; in assay [4] it was 47.8%; in assay [5], 22%; in assay [6] it was 32.1%. Further, the growth is 30.1% in assay [7]; 50.9% in [8]; -96.9% (active) in assay [9]; 78.5% in assay [10]; 55.7% in [11]; 28% in assay [12]. Moreover, the growth in assay [13] was 23.5%; in assay [14], 18.9%; in assay [15], 35.9%; in assay [16] it was 6.89% (active); in assay [17] it was 22.6%; in [18], 37%. Moreover, the growth in assay [19] is 36.3%; in assay [20] it was 16.3%.
